Assay outcomes as filed in PubChem.
Sampled rows, rich in hits. Any-hit rate of the full collection: about 19%.
IL-1B inflam inh: inhibitors of inflammasome signaling (IL-1 beta secretion); THP-1 LPS/ATP IL-1B secretion, AlphaLISA, 16 h; active compounds read low; 360,000 compounds, 4.7% hits; AID 743279; activity change, % at 57.5 µM; in the data active = activity change below about -50%; inconclusive = mostly about -30% to -49%
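THP-1 cells pretreated 1 hr with compounds (up to 57.5 uM final), then stimulated with LPS (250 ng/mL final) plus ATP (1.25 mM final); secreted IL-1B measured by AlphaLISA after 16 hr, decreased signal indicating inhibition.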
HT1080-NT tox: kills 2HG-producing HT-1080-NT fibrosarcoma cells | HT-1080-NT fibrosarcoma viability, CellTiter-Glo ATP luminescence, 48 h | Potency, µM (titrated, usually from 46.1 µM), inactives show top-dose activity, negative = less viability, actives largely listed as cytotoxic | 360,000 compounds, 1.6% hits | AID 686970;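 also: NT is the 2HG producing partner of a matched IDH1 knockdown line; potency is read from the fitted curve at half-maximal effect; 0% = DMSO-treated cells and -100% = media-only wells without cells; nearly all actives have a fitted effect of over 55% in size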
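HT-1080-NT; 750 cells/well; 5% FBS RPMI; 48 h compound, 37 degrees C; CellTiter-Glo luminescence; curve fitting and curve-class assignment.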
DT40 TDP1 CPT: growth inhibition of DT40 Tdp1-/-;hTDP1 cells with camptothecin (screen for TDP1 inhibitors). 420,000 compounds, 12% hits. Potency, µM (series often up to 46.2 µM), for the others: at the top dose activity change, negative = growth inhibition, actives largely listed as inhibitors. chicken DT40 Tdp1-/-;hTDP1 cells + 20 nM CPT, ATP luminescence, 48 h; also: potency is read from the fitted curve at half-maximal effect; nearly all actives have a fitted effect of over 55% in size
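Chicken DT40 Tdp1-/- cells stably complemented with human TDP1 were seeded at 400 cells/well in medium containing 20 nM camptothecin, exposed to pin-transferred compounds, and grown at 37 °C for at least 48 hr. Viability was read as ATP luminescence.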
HT1080 IDH1KD tx: kills HT-1080 cells with IDH1 knockdown | 360,000 compounds, 2% hits | HT-1080 IDH1 knockdown viability, ATP luminescence, 48 h | Potency, µM (top dose mostly 46.1 µM), inactives show at the highest dose activity, negative = toxicity, hits mostly cytotoxic;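 also: potency is read from the fitted curve at half-maximal effect; 0% = DMSO wells and -100% = cell-free medium wells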
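Cytotoxicity counter-line: IDH1KD HT-1080, 48 h, CellTiter-Glo. Curves classed by r2, magnitude and activity.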
TDP1 cell noCPT: qHTS for Inhibitors of human tyrosyl-DNA phosphodiesterase 1 (TDP1): qHTS in cells in absence of CPT | DT40 Tdp1-/- hTDP1 cells, no CPT, ATP luminescence, 48 h | Potency, µM (series often up to 46.2 µM), without a hit: at the top dose activity change, negative = growth inhibition, hits mostly inhibitors | 420,000 compounds, 15% hits | AID 686978, 2013; also: potency is read from the fitted curve at half-maximal effect; nearly all actives have a fitted effect of over 55% in size
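Seeded 400 DT40-hTDP1 cells/well (vehicle DMSO, no 20 nM CPT); pinned compounds; ≥48 hr at 37 °C; CellTiter-Glo luminescence as viability measure.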
* hit, by the source's call. Unless noted, calls follow the shape of the dose curve; as a rule, active = well fitted curve in the direction sought with a large enough effect; inconclusive = small, poorly fitted or top-dose-only effect, or another doubt; inactive = no such curve, though single readings can be large; an effect the other way counts as inactive or inconclusive. Unless noted, % is scaled to controls: 0 for no effect and ±100 for the full control effect.

Results for O=C(Cn1ncc2c([nH]c3ccccc32)c1=O)Nc1cccc(C(F)(F)F)c1 ?
DT40 TDP1 CPT: 1%; TDP1 cell noCPT: 2%

Results for COC(=O)c1oc2ccccc2c1NC(=O)CN1CCCC1 ?
IL-1B inflam inh: -9; HT1080-NT tox: 0%; DT40 TDP1 CPT: 0%; HT1080 IDH1KD tx: 0%; TDP1 cell noCPT: -16%

How did CC1(C)C(=O)Nc2ccccc2N1C(=O)COc1ccc(C#N)cc1 do in these assays?
IL-1B inflam inh: -13; HT1080-NT tox: -4%; DT40 TDP1 CPT: -11%; HT1080 IDH1KD tx: 1%; TDP1 cell noCPT: 12%

What do the screens show for `O=C(Nc1cccnc1)c1ccc(COc2ccccc2Br)cc1`?
IL-1B inflam inh: -67*; HT1080-NT tox: inconclusive; DT40 TDP1 CPT: inconclusive; HT1080 IDH1KD tx: inconclusive; TDP1 cell noCPT: inconclusive

How did Cn1cccc1C(=O)NC(=O)COC(=O)c1ccc(S(C)(=O)=O)c([N+](=O)[O-])c1 do in these assays?
IL-1B inflam inh: -95*; HT1080-NT tox: inconclusive; DT40 TDP1 CPT: 4µM*; HT1080 IDH1KD tx: inconclusive; TDP1 cell noCPT: 4.5µM*

Results for O=C1NC[C@@H](CCCCN2C[C@H](Cc3ccc(O)cc3)N(CCC3CCCCC3)C(=O)C2=O)N(CC2CCCCC2)C1=O ?
IL-1B inflam inh: -27; HT1080-NT tox: inconclusive; DT40 TDP1 CPT: -10%; HT1080 IDH1KD tx: inconclusive; TDP1 cell noCPT: -12%

How did O=C(NCc1ccccc1)c1cccc2c(-c3cccnc3)coc12 do in these assays?
IL-1B inflam inh: -28; HT1080-NT tox: 0%; DT40 TDP1 CPT: inconclusive; HT1080 IDH1KD tx: -14%; TDP1 cell noCPT: inconclusive

What do the screens show for `Cn1cccc1C(=O)NC(=O)COC(=O)c1ccc(S(C)(=O)=O)cc1`?
IL-1B inflam inh: 0; HT1080-NT tox: 0%; DT40 TDP1 CPT: inconclusive; HT1080 IDH1KD tx: -1%; TDP1 cell noCPT: -6%

What do the screens show for `O=C(Nc1ccc(C(=O)N2CCOCC2)cc1)c1ccccc1`?
IL-1B inflam inh: 3; HT1080-NT tox: 4%; DT40 TDP1 CPT: -2%; HT1080 IDH1KD tx: 1%; TDP1 cell noCPT: -7%

Results for CC1CCC(NC(=O)c2ccc(CSc3nc4ccncc4n3Cc3ccc(F)cc3)cc2)CC1 (stereo not given) ?
DT40 TDP1 CPT: inconclusive; TDP1 cell noCPT: 7.3µM*

How did O=C1C=CCC(/C=C/c2ccccc2)O1 (stereo not given) do in these assays?
IL-1B inflam inh: -103*; HT1080-NT tox: inconclusive; DT40 TDP1 CPT: 2.3µM*; HT1080 IDH1KD tx: inconclusive; TDP1 cell noCPT: 3.7µM*

Results for CCOC(=O)c1ccc(NC(=O)CC2C(=O)N(c3ccccc3)C(=O)N2Cc2ccc(C)cc2)cc1 (stereo not given) ?
DT40 TDP1 CPT: inconclusive; TDP1 cell noCPT: 23µM*

Results for O=C(CCNC(=O)c1ccc(Cl)cc1)NCC(c1ccco1)N1CCCC1 (stereo not given) ?
IL-1B inflam inh: -4; HT1080-NT tox: 1%; DT40 TDP1 CPT: 4%; HT1080 IDH1KD tx: 7%; TDP1 cell noCPT: 4%

Results for COc1ccccc1C1(O)CCN(CC(=O)Nc2nc(-c3ccccc3)cs2)CC1 ?
IL-1B inflam inh: -62*; HT1080-NT tox: -21%; DT40 TDP1 CPT: -18%; HT1080 IDH1KD tx: inconclusive; TDP1 cell noCPT: inconclusive

What do the screens show for `C/C(=N/NC(=O)c1cc(C)[nH]n1)c1ccco1`?
IL-1B inflam inh: 3; HT1080-NT tox: 7%; DT40 TDP1 CPT: 3%; HT1080 IDH1KD tx: 5%; TDP1 cell noCPT: -22%

What do the screens show for `Cc1ccc(COn2c(-c3ccc(Cl)cc3Cl)nc3ncccc32)cc1`?
IL-1B inflam inh: -15; HT1080-NT tox: inconclusive; DT40 TDP1 CPT: inconclusive; HT1080 IDH1KD tx: inconclusive; TDP1 cell noCPT: inconclusive
